{
  "source": "PubChem BioAssay AID743361",
  "about": "(Molecular Libraries Program, Specialized Chemistry Center, …, 2014)",
  "note": "Unmarked numbers belong to inactive results. Activity calls are given as the source filed them. How the calls were made is not given here.",
  "data": [
    {"assay": "cell-free Rh123 fluorescence quenching read-out – biochemical, dry powder samples, uHTS hits, counter-screen for mtPTP inhibitor project, dose response (AID 743361)", "conditions": "Rhodamine 123 fluorescence quenching counterscreen", "values": [
      {"smiles": "COc1ccc(Cl)c(C(=O)Nc2ccc(CN3CCOCC3)cc2)c1", "IC50": "> 100 µM"},
      {"smiles": "CCN(CC)c1ccc(NC(=O)c2ccc(OC)c(Cl)c2)cc1", "IC50": "> 100 µM"},
      {"smiles": "O=C(Nc1ccc(CN2CCCCC2)cc1)c1cc(Cl)cc(OCc2ccccc2)c1", "IC50": "26.9 µM (active)"},
      {"smiles": "COc1ccc(Cl)cc1C(=O)Nc1ccc(CN2CCN(C)CC2)cc1", "IC50": "> 100 µM"},
      {"smiles": "CN1CCN(Cc2ccc(NS(=O)(=O)c3ccc(F)c(Cl)c3)cc2)CC1", "IC50": "> 100 µM"},
      {"smiles": "COc1ccc(Cl)cc1C(=O)Nc1ccc(CCN2CCOCC2)cc1", "IC50": "> 100 µM"},
      {"smiles": "COc1ccc(Cl)cc1C(=O)Nc1ccc(N(C)C)cc1", "IC50": "> 100 µM"},
      {"smiles": "COc1ccc(Cl)cc1C(=O)Nc1cccc(CN2CCNCC2)c1", "IC50": "> 100 µM"},
      {"smiles": "C[C@@H]1CCC[C@H](C)N1CCCC(=O)c1ccc(Br)cc1", "IC50": "> 100 µM"},
      {"smiles": "COc1ccc(Cl)cc1S(=O)(=O)Nc1ccc(CN2CCN(C)CC2)cc1", "IC50": "> 100 µM"},
      {"smiles": "COc1ccc(NC(=O)c2cc(-c3ccc(Cl)cc3)on2)cc1Cl", "IC50": "> 100 µM"},
      {"smiles": "CN1CCN(CCc2ccc(NS(=O)(=O)c3ccc(F)c(Cl)c3)cc2)CC1", "IC50": "> 100 µM"},
      {"smiles": "O=S(=O)(Nc1ccc(CCN2CCCCC2)cc1)c1cc(Cl)cc(Cl)c1", "IC50": "> 100 µM"},
      {"smiles": "COc1c(Cl)cccc1NC(=O)c1cc(-c2cccc(O)c2)on1", "IC50": "> 100 µM"},
      {"smiles": "COc1ccc(NC(=O)c2cc(-c3cccc(O)c3)on2)cc1Cl", "IC50": "> 100 µM"}
    ]}
  ]
}
